{"source": "PubChem BioAssay (NCI)", "note": "About 83,000 compounds went through this panel and 20% of them were active in at least one assay; those are over-represented in the sample as a whole.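 Testing used 96-well plates and a 48-hour single-concentration exposure. Example: -40 means 40% of the starting cells died.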 Activity calls are given as the source filed them. How the source made its calls: active means growth percent below 10; inactive means the rest."}
{"tested_on": "NCI-H322M lung", "assay": "NCI-60 one-dose screen, 48 h (100 = growth as untreated, 0 = no growth, -100 = all killed)", "settings": "10 µM unless noted"}
{"compound": "S=C1CCSC(=S)N1CCCN1C(=S)CCSC1=S", "growth": "113% (inactive)"}
{"compound": "O=C(COc1ccc(-c2nc3ccccc3[nH]2)cc1)N=Nc1c(O)[nH]c2ccc(Cl)cc12", "growth": "101% (inactive)"}
{"compound": "Cc1ccc(/C=N/Nc2nc(Nc3ccccc3)nc(-n3nc(C)cc3C)n2)cc1", "growth": "27% (inactive)"}
{"compound": "O=[N+]([O-])c1ccc(N/N=C(/C(=N/Nc2ccc([N+](=O)[O-])cc2)c2ccccc2)c2ccccc2)cc1", "growth": "81.1% (inactive)"}
{"compound": "CCOC(=O)c1c(NC(=O)c2ccc(C(C)C)cc2)sc2c(CN(C)C)c(O)ccc12", "growth": "79.2% (inactive)"}
{"compound": "C#Cc1ccc(NC(=O)c2ccc(/C=C/C(=O)c3nccn3C)cc2)cc1", "growth": "-95.4% (active)"}
{"compound": "O=C(NCCCCNC(=O)OCc1ccc2c(Cl)cc(Cl)c(O)c2n1)OCc1ccc2c(Cl)cc(Cl)c(O)c2n1", "growth": "34.3% (inactive)"}
{"compound": "c1cc2[nH]ncc2cc1-c1nc2ccc3[nH]ncc3c2c2c1CCCC2", "growth": "23.7% (inactive)"}
{"compound": "C[C@H](NC(=O)[C@@H](C)N)[C@H](Oc1ccc2c(cnn2-c2ccc(F)cc2)c1)c1ccc2c(c1)OCCO2", "growth": "75.5% (inactive)"}
{"compound": "CCN(CC)c1nc(SCc2ccccc2Cl)ncc1C", "growth": "121% (inactive)"}
{"compound": "O=S(=O)(NCCCNc1nccc(-c2c(-c3ccc(F)c(O)c3)nc3occn23)n1)c1ccccc1", "growth": "98.5% (inactive)"}
{"compound": "O=C(NCc1ccccc1)Nc1ccccc1CNc1nc(Nc2ccc(OCCN3CCCC3)cc2)ncc1Cl", "growth": "109% (inactive)"}
{"compound": "C=CCc1c2c(c(OC)c3ccoc13)C(=O)/C(=C/c1ccccc1OC)O2", "growth": "65.9% (inactive)"}
{"compound": "COc1ccc(NC(=O)c2sc3nc(C)c(C(=O)/C=C/c4cccc(OC)c4)cc3c2N)cc1", "growth": "18% (inactive)"}
{"compound": "N#Cc1c(NC(=O)c2ccccc2)sc2c1CCC(=O)C2", "growth": "71.9% (inactive)"}
{"compound": "CN(C)CCCn1c2c(c3ncccc3c1=O)C(=O)c1ccccc1-2", "growth": "44.1% (inactive)"}
{"compound": "CCOC(=O)Cn1c(O)c(N=Nc2ccc(S(N)(=O)=O)cc2)c2cc(Br)ccc21", "growth": "77.7% (inactive)"}
{"compound": "Cc1nc(-c2ccccc2)cc2c(O)c(C(=O)NN)[nH]c(=O)c12", "growth": "92.7% (inactive)"}
{"compound": "O=C(Nn1c2c(sc1=Nc1ccccc1)C(=O)c1ccccc1C2=O)c1cc2ccc1CCc1ccc(cc1)CC2", "growth": "99.8% (inactive)"}
{"compound": "CNC(=O)c1c(NC(=O)c2ccc(C(F)(F)F)cc2)sc2c1CCC(=O)C2", "growth": "29.5% (inactive)"}
{"compound": "C#CCOc1cccc(Nc2ncnc3ccc(NC(=O)CCl)cc23)c1", "growth": "-18.8% (active)"}
{"compound": "CS(=O)(=O)Nc1cc(-c2ccc3ncnc(Nc4ccc5c(cnn5Cc5ccccn5)c4)c3c2)cnc1Cl", "growth": "86.2% (inactive)"}
{"compound": "Oc1c(Cl)cc(Cl)cc1/C=N/Nc1nnc(N/N=C/c2cc(Cl)cc(Cl)c2O)c2ccccc12", "growth": "21% (inactive)"}
{"compound": "CCn1cc(C(=O)N/N=C/c2cccs2)c(=O)c2cc(F)c(N3CCNC(C)C3)c(F)c21", "note": "(stereo not given)", "growth": "84.1% (inactive)"}
{"compound": "O=C(NNC(=O)c1ccc(-n2cc(-c3ccccc3)nn2)cc1)Nc1ccccc1", "growth": "108% (inactive)"}
{"compound": "COc1ccc(CC(C#N)c2cc3ccccc3[nH]2)cc1", "note": "(stereo not given)", "growth": "92.9% (inactive)"}
{"compound": "O=C(c1ccc(Cl)cc1)N1CCN(c2ccnc3cc(Cl)ccc23)CC1", "growth": "96.5% (inactive)"}
{"compound": "CN1CCN(Cc2ccc3c(NNC(=O)c4ccccc4)nc4cc(F)ccc4n23)CC1", "growth": "28.2% (inactive)"}
{"compound": "c1ccc(CNc2c3ccccc3nc3ccccc23)cc1", "growth": "46.3% (inactive)"}
{"compound": "N#C/C(=C/c1ccc([N+](=O)[O-])cc1)n1nnc2cc(F)c(F)cc21", "growth": "98.4% (inactive)"}
{"compound": "O=C1CNC(c2ccccc2)C(c2ccccc2)N1", "note": "(stereo not given)", "growth": "103% (inactive)"}
{"tested_on": "HOP-62 NSCLC", "assay": "NCI-60 one-dose screen, 48 h (100 = growth as untreated, 0 = no growth, -100 = all killed)", "settings": "10 µM unless noted"}
{"compound": "Nc1ncnc2c1N=C(c1ccc3c(c1)OCO3)CC(c1ccc([N+](=O)[O-])cc1)N2", "note": "(stereo not given)", "growth": "66.9% (inactive)"}
{"compound": "Cc1ccc(-c2csc(NC(=O)CN3CCN(c4cc5c(cc4F)c(=O)c(C(=O)O)cn5C4CC4)CC3)n2)cc1", "growth": "11.2% (inactive)"}
{"compound": "Clc1ccc(Sc2cnc(-c3ccccc3)o2)cc1", "growth": "94.4% (inactive)"}
{"compound": "COc1ccc(-c2cc(-c3ccc(Cl)cc3)c(C#N)c(=O)n2CCCCC(=O)Nc2ccccc2N)cc1", "growth": "64.1% (inactive)"}
{"compound": "CCN(CC)c1nc(SCc2ccccc2Cl)ncc1C", "growth": "93.1% (inactive)"}
{"compound": "O=C(Nn1c2c(sc1=Nc1ccccc1)C(=O)c1ccccc1C2=O)c1cc2ccc1CCc1ccc(cc1)CC2", "growth": "66.4% (inactive)"}
{"compound": "CNC(=O)c1c(NC(=O)c2ccc(C(F)(F)F)cc2)sc2c1CCC(=O)C2", "growth": "14.5% (inactive)"}
{"compound": "CS(=O)(=O)Nc1cc(-c2ccc3ncnc(Nc4ccc5c(cnn5Cc5ccccn5)c4)c3c2)cnc1Cl", "growth": "68.8% (inactive)"}
{"compound": "COc1ccc(CC(C#N)c2cc3ccccc3[nH]2)cc1", "note": "(stereo not given)", "growth": "89% (inactive)"}
{"tested_on": "NCI-H460 lung", "assay": "NCI-60 one-dose screen, 48 h (100 = growth as untreated, 0 = no growth, -100 = all killed)", "settings": "10 µM unless noted"}
{"compound": "C#CCOc1ccc2ncnc(Nc3cccc(NC(=O)C=C)c3)c2c1", "growth": "65.1% (inactive)"}
{"compound": "Nc1ncnc2c1N=C(c1ccc3c(c1)OCO3)CC(c1ccc([N+](=O)[O-])cc1)N2", "note": "(stereo not given)", "growth": "96.2% (inactive)"}
{"compound": "CCCCN1C(=O)/C(=c2\\sc3n(c2=O)C2C(NN=3)N(CC)C(=O)N2CC)c2ccccc21", "note": "(stereo not given)", "growth": "3.01% (active)"}
{"compound": "CCOC(=O)C1=NN(c2ccccc2)C(=O)/C1=C\\N1C(=O)CC(=O)NC1=S", "growth": "106% (inactive)"}
{"compound": "O=C(N/N=C/c1ccc(F)cc1)c1ccc(C(F)(F)F)nc1Nc1cccc(C(F)(F)F)c1", "growth": "-17.7% (active)"}
{"compound": "Cc1ccc(-c2csc(NC(=O)CN3CCN(c4cc5c(cc4F)c(=O)c(C(=O)O)cn5C4CC4)CC3)n2)cc1", "growth": "14.4% (inactive)"}
{"compound": "Clc1ccc(Sc2cnc(-c3ccccc3)o2)cc1", "growth": "110% (inactive)"}
{"compound": "COc1ccc(-c2cc(-c3ccc(Cl)cc3)c(C#N)c(=O)n2CCCCC(=O)Nc2ccccc2N)cc1", "growth": "37.6% (inactive)"}
{"compound": "C=C(C)[C@@H]1CC[C@]2(C(=O)O)CC[C@]3(C)[C@H](CC[C@@H]4[C@@]5(C)C[C@@H](Cc6cn(CCO[C@@H]7O[C@H](COC(C)=O)[C@H](OC(C)=O)[C@H](OC(C)=O)[C@H]7OC(C)=O)nn6)[C@H](O)C(C)(C)[C@@H]5CC[C@]43C)[C@@H]12", "growth": "62% (inactive)"}
{"compound": "S=C1CCSC(=S)N1CCCN1C(=S)CCSC1=S", "growth": "97.7% (inactive)"}
{"compound": "O=C(COc1ccc(-c2nc3ccccc3[nH]2)cc1)N=Nc1c(O)[nH]c2ccc(Cl)cc12", "growth": "30.7% (inactive)"}
{"compound": "Cc1ccc(/C=N/Nc2nc(Nc3ccccc3)nc(-n3nc(C)cc3C)n2)cc1", "growth": "6.72% (active)"}
{"compound": "O=[N+]([O-])c1ccc(N/N=C(/C(=N/Nc2ccc([N+](=O)[O-])cc2)c2ccccc2)c2ccccc2)cc1", "growth": "46.2% (inactive)"}
{"compound": "CCOC(=O)c1c(NC(=O)c2ccc(C(C)C)cc2)sc2c(CN(C)C)c(O)ccc12", "growth": "6.2% (active)"}
{"compound": "C#Cc1ccc(NC(=O)c2ccc(/C=C/C(=O)c3nccn3C)cc2)cc1", "growth": "-56.4% (active)"}
{"compound": "O=C(NCCCCNC(=O)OCc1ccc2c(Cl)cc(Cl)c(O)c2n1)OCc1ccc2c(Cl)cc(Cl)c(O)c2n1", "growth": "2.78% (active)"}
{"compound": "c1cc2[nH]ncc2cc1-c1nc2ccc3[nH]ncc3c2c2c1CCCC2", "growth": "13.6% (inactive)"}
{"compound": "C[C@H](NC(=O)[C@@H](C)N)[C@H](Oc1ccc2c(cnn2-c2ccc(F)cc2)c1)c1ccc2c(c1)OCCO2", "growth": "0.905% (active)"}
{"compound": "CCN(CC)c1nc(SCc2ccccc2Cl)ncc1C", "growth": "106% (inactive)"}
{"compound": "O=S(=O)(NCCCNc1nccc(-c2c(-c3ccc(F)c(O)c3)nc3occn23)n1)c1ccccc1", "growth": "75.7% (inactive)"}
{"compound": "O=C(NCc1ccccc1)Nc1ccccc1CNc1nc(Nc2ccc(OCCN3CCCC3)cc2)ncc1Cl", "growth": "39.4% (inactive)"}
{"compound": "C=CCc1c2c(c(OC)c3ccoc13)C(=O)/C(=C/c1ccccc1OC)O2", "growth": "31.3% (inactive)"}
{"compound": "COc1ccc(NC(=O)c2sc3nc(C)c(C(=O)/C=C/c4cccc(OC)c4)cc3c2N)cc1", "growth": "-7.38% (active)"}
{"compound": "N#Cc1c(NC(=O)c2ccccc2)sc2c1CCC(=O)C2", "growth": "16.3% (inactive)"}
{"compound": "CN(C)CCCn1c2c(c3ncccc3c1=O)C(=O)c1ccccc1-2", "growth": "11.6% (inactive)"}
{"compound": "CCOC(=O)Cn1c(O)c(N=Nc2ccc(S(N)(=O)=O)cc2)c2cc(Br)ccc21", "growth": "44.1% (inactive)"}
{"compound": "Cc1nc(-c2ccccc2)cc2c(O)c(C(=O)NN)[nH]c(=O)c12", "growth": "106% (inactive)"}
{"compound": "O=C(Nn1c2c(sc1=Nc1ccccc1)C(=O)c1ccccc1C2=O)c1cc2ccc1CCc1ccc(cc1)CC2", "growth": "71.9% (inactive)"}
{"compound": "CNC(=O)c1c(NC(=O)c2ccc(C(F)(F)F)cc2)sc2c1CCC(=O)C2", "growth": "4.57% (active)"}
{"compound": "C#CCOc1cccc(Nc2ncnc3ccc(NC(=O)CCl)cc23)c1", "growth": "-19.9% (active)"}
{"compound": "CS(=O)(=O)Nc1cc(-c2ccc3ncnc(Nc4ccc5c(cnn5Cc5ccccn5)c4)c3c2)cnc1Cl", "growth": "85.8% (inactive)"}
{"compound": "Oc1c(Cl)cc(Cl)cc1/C=N/Nc1nnc(N/N=C/c2cc(Cl)cc(Cl)c2O)c2ccccc12", "growth": "0.0293% (active)"}
{"compound": "CCn1cc(C(=O)N/N=C/c2cccs2)c(=O)c2cc(F)c(N3CCNC(C)C3)c(F)c21", "note": "(stereo not given)", "growth": "23.6% (inactive)"}
{"compound": "O=C(NNC(=O)c1ccc(-n2cc(-c3ccccc3)nn2)cc1)Nc1ccccc1", "growth": "109% (inactive)"}
{"compound": "COc1ccc(CC(C#N)c2cc3ccccc3[nH]2)cc1", "note": "(stereo not given)", "growth": "97.2% (inactive)"}
{"compound": "O=C(c1ccc(Cl)cc1)N1CCN(c2ccnc3cc(Cl)ccc23)CC1", "growth": "96.2% (inactive)"}
{"compound": "CN1CCN(Cc2ccc3c(NNC(=O)c4ccccc4)nc4cc(F)ccc4n23)CC1", "growth": "3.88% (active)"}
{"compound": "c1ccc(CNc2c3ccccc3nc3ccccc23)cc1", "growth": "10.3% (inactive)"}
{"compound": "N#C/C(=C/c1ccc([N+](=O)[O-])cc1)n1nnc2cc(F)c(F)cc21", "growth": "33.1% (inactive)"}
{"compound": "O=C1CNC(c2ccccc2)C(c2ccccc2)N1", "note": "(stereo not given)", "growth": "103% (inactive)"}
